BAZ2B inh = inhibitors of human BAZ2B bromodomain; AlphaScreen BAZ2B-H3K14Ac peptide displacement; Potency, µM (series often up to 114 µM), for the others: at the top dose activity change, negative = inhibition, usual class: inhibitors; 360,000 tested, 4.4% active; AID 504333; also: % is scaled to controls: 0 for no effect and ±100 for the full control effect; nearly all actives have a fitted effect of over 60% in size
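Multi-concentration screen (max 110 uM) measuring displacement of acetylated histone H3 peptide from BAZ2B by AlphaScreen, using 50 nM protein, 50 nM peptide and 10 ug/mL streptavidin donor plus Ni-chelate acceptor beads.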
VDR inh = blocks the human vitamin D receptor | P11473 | VDR-SRC2-3 peptide fluorescence polarization, 2 h | Potency, µM, for the others: max response, negative = inhibition, most hits filed as inhibitors | 400,000 tested, 0.93% active | AID 504847; also: % is scaled to controls: 0 for no effect and ±100 for the full control effect
Target sequence (P11473 whole entry, looked up): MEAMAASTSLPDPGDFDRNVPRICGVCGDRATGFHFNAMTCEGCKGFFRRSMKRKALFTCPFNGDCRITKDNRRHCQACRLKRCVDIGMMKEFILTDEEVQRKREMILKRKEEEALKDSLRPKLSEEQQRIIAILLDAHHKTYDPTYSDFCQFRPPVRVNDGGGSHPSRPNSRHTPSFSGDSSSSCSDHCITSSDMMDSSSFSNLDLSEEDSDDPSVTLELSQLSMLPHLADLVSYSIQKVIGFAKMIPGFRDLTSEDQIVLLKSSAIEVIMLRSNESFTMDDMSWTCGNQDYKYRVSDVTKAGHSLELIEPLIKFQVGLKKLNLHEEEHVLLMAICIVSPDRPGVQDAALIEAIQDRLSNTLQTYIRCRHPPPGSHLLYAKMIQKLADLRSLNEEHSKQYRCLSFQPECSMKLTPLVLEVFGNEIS
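Compounds are added to VDR with labelled SRC2-3 coactivator peptide and held 2 h at room temperature. Inhibition of the VDR–peptide interaction is then read as a change in fluorescence polarization.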
PLK1 PBD inh = inhibitors of human PLK1 polo-box domain binding. P53350. Plk1 PBD binding of FITC phosphopeptide, fluorescence polarization. Potency, µM, without a hit: max response, negative = inhibition, hits mostly inhibitors. 360,000 tested, 2.8% active. AID 720504; also: series mostly up to about 57 µM; % is scaled to controls: 0 for no effect and ±100 for the full control effect; nearly all actives have a fitted effect of over 65% in size
JMJD2A Tudor inh = inhibitors of human JMJD2A Tudor domain. O75164. AlphaScreen JMJD2A-Tudor / H3K4me3 peptide binding. Potency, µM (series often up to 114 µM), for inactives: top-dose activity change, negative = inhibition, usual class: inhibitors. 390,000 tested, 4.4% active; also: % is scaled to controls: 0 for no effect and ±100 for the full control effect; nearly all actives have a fitted effect of over 50% in size
G9a inh = blocks human histone lysine methyltransferase G9a; Q96KQ7; G9a H3K9 monomethylation, AlphaScreen, 2 h; Potency, µM (titrated, usually from 102 µM), for the others: at the top dose activity, negative = inhibition, most hits filed as inhibitors; 350,000 tested, 8.8% active; AID 504332; also: % is scaled to controls: 0 for no effect and ±100 for the full control effect; nearly all actives have a fitted effect of over 75% in size
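AlphaScreen read-out: biotin-H3K9 peptide (500 nM) methylation by 20 nM enzyme with 20 uM SAM, 2 h at room temperature after 15 min compound preincubation; anti-monomethyl H3K9 antibody plus donor/acceptor beads, 10 min dark.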
HP1b binding inh = inhibitors of HP1-beta chromodomain binding to methylated histone tails; P83916; AlphaScreen HP1-beta / biotin-H3K9me3 peptide binding; Potency, µM (series often up to 114 µM), inactives show at the top dose activity change, negative = inhibition, most hits filed as inhibitors; 390,000 tested, 0.56% active; also: nearly all actives have a fitted effect of over 70% in size
Target sequence (P83916 whole entry, looked up): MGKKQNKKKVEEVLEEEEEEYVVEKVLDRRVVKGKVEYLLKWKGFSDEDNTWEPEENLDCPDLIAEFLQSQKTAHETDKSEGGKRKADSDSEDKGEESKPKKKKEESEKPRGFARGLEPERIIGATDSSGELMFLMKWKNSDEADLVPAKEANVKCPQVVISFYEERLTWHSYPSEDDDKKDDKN
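Compound inhibition of the preformed complex between 50 nM HP1-beta and 50 nM biotinylated H3K9me3 peptide was read by AlphaScreen. Buffer was PBS pH 7.4 with 0.01% Tween-20. Incubations ran 30 min at room temperature, with 10 ug/mL donor/acceptor beads.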
The depositor's hits bear a star; ? = inconclusive; / = not tested or not shown; ! = not confirmed by another sample; [ ] = dose if it differs, or a comment. Sampled rows, rich in hits. Any-hit rate of the full collection: about 11%. Calls follow the shape of the dose curve; as a rule, active = well fitted curve in the direction sought with a large enough effect; inconclusive = small, poorly fitted or top-dose-only effect, or another doubt; inactive = no such curve, though single readings can be large; an effect the other way counts as inactive or inconclusive. Potency is read from the fitted curve at half-maximal effect.

SMILES	BAZ2B inh	VDR inh	PLK1 PBD inh	JMJD2A Tudor inh	G9a inh	HP1b binding inh
O=C(O)c1n[nH]c2c1CCCC2	56µM*	12%	-2%	25µM*	-27%[12.7 µM]	9%
Cc1nn(-c2ccc(Cl)cc2)c(=O)c2ccccc12	1%	4%	-8%	-9%	7%	36%
COc1cc(C(CCN2CCCCC2)c2c(OC)cc(OC)c3c(C)cc(=O)oc23)cc(OC)c1OC (configuration not stated)	-13%	-3%	-9%	-20%	26%[59 µM]	14%
CCOc1ccc(Nc2ncnc3c2cnn3Cc2ccccc2)cc1	?	5%	-9%	-17%	-38%[59 µM]	9%
CCCN(Cc1cc2cc(C)ccc2[nH]c1=O)C(=O)c1cccc(Cl)c1	-2%	14%	/	1%	-29%[59 µM]	52%
Cc1cc2c(cc1C)N(C(=O)CCl)CCN2C(=O)CCl	/	?	?	40µM*	/	30%
CCC(=O)NNc1nc2c(C)cccc2s1	/	16%	-6%	-8%	?	30%
CCOC(=O)C1=C(O)/C(=C/c2ccc(OCC(=O)O)c(OCC)c2)SC1=Nc1ccc(OC)cc1	-30%	?	-13%	-31%	-3%[59 µM]	4%[57 µM]
COc1ccc(/C=c2/sc3nc(-c4ccccc4)c(-c4ccccc4)n3c2=O)cc1	?	12%	-7%	-22%	14µM*	?
CCC(C)NS(=O)(=O)c1ccc(NC(=O)CNCc2cccs2)cc1 (configuration not stated)	/	4%	-11%	25µM*	/	-11%
Cc1ccccc1-c1cc(N2CCN(C)CC2)ncn1	/	6%	/	/	-8%[0.501 µM]	/
O=C(CSc1nnnn1-c1ccccc1)NC1CCCc2ccccc21 (configuration not stated)	3%	-2%	0%	14%	35µM*	50%
Nc1ccc(C2(c3ccc(N)cc3)OC(=O)c3ccccc32)cc1	-28%	0%	-9%	35µM*	9%	-2%
CCN(CC)S(=O)(=O)c1ccc(N2CCOCC2)c(NC(=O)c2ccc(C#N)cc2)c1	?	6%	-18%	-4%	11µM*	40%
Cc1ccc(-c2cc(C(=O)Nc3ccc(S(=O)(=O)Nc4nccs4)cc3)c3ccccc3n2)c(C)c1	?	-23%	5.3µM*	?	28µM*	?
O=C(CCN1C(=O)/C(=C/c2ccco2)SC1=S)Nc1ccc(O)cc1C(=O)O	50µM*	?	0%	28µM*	28µM*	18µM*
O=C(COC(=O)C1CCN(c2ccc(C(F)(F)F)cn2)CC1)Nc1ccc(Cl)cc1	8%	-17%	-7%	1%	7%[0.501 µM]	52%
CCc1ccccc1Nc1sc(C(=O)c2cccc(OC)c2)c(N)c1S(=O)(=O)c1ccccc1	?	-5%	/	?	-26%[59 µM]	11%
COC/C=C/C1=CC2=CC(=O)C(C)(OC(=O)c3ccc(Cl)nc3)C(=O)C2=CO1 (configuration not stated)	/	-26%	/	/	/	/
COC(=O)c1cc(S(=O)(=O)N2CCCCC2)ccc1N1CCOCC1	4%	11%	-1%	-6%	50µM*	23%
N#Cc1ccc2c(c1)C[C@]1(CCCCN3C(=O)c4ccccc4C3=O)Oc3c(c(=O)oc4ccccc34)C2O1	-9%[22.9 µM]	/	/	/	12%[2.33 µM]	/
CCN(CC)c1ccc(NC(=O)c2cc3c(=O)n4cccc(C)c4nc3n2C)c(C)c1	6%	6%	/	0%	8%[59 µM]	36%
COc1ccccc1NC(=O)C1C2C=CC(O2)C1C(=O)O (configuration not stated)	?	/	/	/	50µM*	/
COc1ccccc1/C=C/C=N/n1c(-c2ccco2)n[nH]c1=S	?	-10%	?	28µM*	1.3µM*	-22%
Cc1c(Cl)cnc(NC(=O)COC(=O)c2nn(C)c(=O)c3ccccc23)c1Cl	?	-11%	-16%	-24%	45µM*	14%
SMILES	BAZ2B inh	VDR inh	PLK1 PBD inh	JMJD2A Tudor inh	G9a inh	HP1b binding inh
Nc1cc(-c2ccncc2)c[nH]c1=O	-12%	20µM*	30µM*	-33%	45µM*!	13%
C=CCN(CC=C)CCOc1cc(C)ccc1[N+](=O)[O-]	22µM*	8%	-3%	?	10µM*	28µM*
COCc1c(C(=O)N/N=C\c2ccccn2)nnn1-c1nonc1N	40µM*	13%	5%	79µM*	0.79µM*	24%
O=[N+]([O-])c1cc([N+](=O)[O-])c(Oc2cc(F)cc(F)c2)cc1NN1CCCCC1	-1%	-28%	27µM*	?	16%[2.33 µM]	6%
O=S(=O)(Cc1ccccc1)N1CCN(c2nc(-c3cccs3)nc3ccccc23)CC1	/	2%	/	-14%	/	44%
COc1ccccc1NC(=O)C1=C(C)NC(=O)NC1c1cc(C)cs1 (configuration not stated)	-7%	-11%	4%	-13%	-11%[59 µM]	32%
O=C1C=C(O)CC(c2ccc(Cl)cc2)C1 (configuration not stated)	-2%	3%	-20%	2%	-2%[59 µM]	18%
Cc1nn(-c2ccc(N3CCCC3)nn2)c(C)c1CCC(=O)NCc1ccccc1	-21%	0%	/	-10%	4%[59 µM]	51%
COc1ccc(NC(=O)C2CCN(C(=O)c3cccs3)CC2)c(OC)c1	-32%	?	7.5µM*	28µM*	7%[12.7 µM]	?
CC(=O)Nc1ccc(/C=C(\C#N)S(=O)(=O)c2ccc(C)cc2)cc1	/	5%	-21%	-18%	/	-4%[57 µM]
COC(=O)c1c(NC(=O)CCCOc2cccc(C)c2)sc2c1C(C(=O)OC)CC2 (configuration not stated)	35µM*	?	/	?	1.1µM*	?
CCN(CC)S(=O)(=O)c1ccc(C(=O)NCc2n[nH]c(=S)n2Cc2ccccc2)cc1	-5%	0%	-3%	28µM*	?	21%
N#Cc1nc(COc2ccccc2)oc1N1CCOCC1	-5%	8%	1%	3%	-3%[12.7 µM]	21%
O=C(Cn1cnc2c(oc3ccccc32)c1=O)Nc1ccccc1C(F)(F)F	-2%	11%	/	-31%	-32%[59 µM]	18%
CC1CN(CCOCCOc2ccccc2-c2ccccc2)CC(C)O1 (configuration not stated)	22µM*	-11%	-2%	10µM*	1.8µM*	?
CS(=O)(=O)c1ccc2nc(NC(=O)C3CCCO3)sc2c1 (configuration not stated)	-2%	0%	?	-12%	-4%	-5%
O=S(=O)(c1ccc(NC(=S)NN=C2CCCCC2)cc1)N1CCOCC1	-23%	-8%	-18%	28µM*	6.3µM*	12%
COCCN(C(=O)CSc1nncn1-c1ccccc1)c1c(N)n(Cc2ccccc2)c(=O)[nH]c1=O	8%	-4%	-4%	-5%	-7%[59 µM]	3%
O=S1(=O)C[C@@H](N2CCN(CC3CC3)CC2)[C@H](COCc2ccccc2)N1	/	/	-10%	/	/	/
Cc1ccc(Nc2ccc3cc(S(=O)(=O)N4CCC(C)CC4)ccc3n2)c(Cl)c1	-7%	14%	/	20%	16µM*	55%

Bioassay records (PubChem BioAssay)
